Among all 2,200 compounds or so, about 1,300 (59%) were called active. The set was probably picked from earlier hits. Only a sample is shown. Measured potencies and affinities stand elsewhere. Unmarked numbers belong to inactive results. No rule for the calls is given here.

One may read the viability as a read-out of living cells in per cent, often relative to untreated cells.

This assay is described as follows: THP-1 cell cytotoxicity, dose response, cytotoxicity control for Salmonella PhoP regulon inhibitors, S. typhimurium screen hits (AID 2253). The settings on record: THP-1 viability, CellTiter-Glo luminescence, 72 h; series mostly up to 50 µM; viability: at the top concentration. A general note: Cellular ATP, detected with luciferase, serves as a proxy for viable cell number.
`Cn1c(=O)n(CC(=O)Nc2ccccc2)c2ccccc21`: the “viability” value is 98.8%.

On to `O=C(NCc1ccco1)c1ccc(Br)s1`, for which the “viability” value was 99.7%.

In the case of `O=C(/C=C/c1ccccc1)N/C(=C/c1ccccc1)C(=O)N1CCOCC1`, the “viability” value is 91.7%.

As for `CN(C)c1ccnc(-n2cccc2/C=N/OCc2ccccc2)c1C#N`, the “viability” value is 84.2%.

As for `COC(=O)c1sc2nc(CSc3nc4ccc(C)cc4[nH]3)[nH]c(=O)c2c1C`, the “viability” value is 90.8%.

Consider `CCc1cccc2c(C#N)cn(CC(=O)NCCOC)c12`, for which the “viability” value is 98.8%.

`CN1CCN(c2c(F)cc3c(=O)c(C(=O)O)cn4c3c2SCC4)CC1`: the result was inactive.

As to `S=c1nc(-c2ccccc2)oc2c1CCCC2`, the “viability” value is 93.2%.

For the compound `COc1ccc(-c2ccc(C#N)c(SCC(=O)NCCc3ccccc3)n2)cc1OC`, the “viability” value is 85.9%.

For the compound `CCC(CC)C(=O)NCCc1ccc(OC)cc1`, the “viability” value is 84.2%.

For the compound `CCOC(=O)c1ccc2c(c1)C(=O)N(C1CCCCC1)C2=O`, the “viability” value is 101%.

As to `N#CC1=C(S)N(c2ccccc2)C(c2ccc(-c3ccccc3Cl)o2)NC1=O` (stereo not drawn), the “viability” value was 92.5%.

In the case of `O=c1c2ccccc2nnn1Cc1ccccn1`, the “viability” value is 88.6%.

`CCOC(=O)N1CCN(C(=O)c2cn(CC(C)C)c(=O)c3c2c2ccccc2n3C)CC1`: the “viability” value was 92%.

As for `N#CCOC(=O)c1sccc1-n1cccc1`, the “viability” value was 98%.

Turning to `Cc1cc(C)c(C#N)c(SCc2cn3ccccc3n2)n1`, the “viability” value is 86.7% [at 25 µM].

Regarding `CCN(CC)c1nc2n(c(=O)n1)CCO2`, the “viability” value was 87%.

On to `COC(=O)Cc1c(O)ccn(Cc2ccc(F)cc2)c1=O`, for which the “viability” value is 93.3%.

For the compound `CC1CCN(C(c2cc3cc4c(cc3[nH]c2=O)OCO4)c2nnnn2CC2CCCO2)CC1` (stereo not drawn), the “viability” value is 90%.

Regarding `CCOC(=O)C1CCCN(C(=O)Cc2ccc(Cl)cc2)C1` (stereo not drawn), the “viability” value was 93.5%.

Consider `COCC(=O)N=Nc1c(O)[nH]c2ccccc12`, for which the “viability” value was 93.8%.

For the compound `Cc1ccc(N(CC(=O)N/N=C/c2ccco2)S(=O)(=O)c2ccccc2)cc1`, the “viability” value is 80.2%.

Turning to `C=CCn1c(C)cc(C(=O)CSc2nc(N)cc(N)n2)c1C`, the “viability” value is 82.7%.

In the case of `O=C(O)CC(NC(=S)NCc1ccccc1)C(=O)O` (stereo not drawn), the “viability” value is 86.3%.

For `COc1c(/C=N/Nc2nc(N3CCCCC3)nc(N3CCCCC3)n2)cccc1[N+](=O)[O-]`, the “viability” value was 90.2%.

For the compound `CCCCN(C(=O)NC(=O)Nc1nc2ccc(OC)cc2s1)S(C)(=O)=O`, the “viability” value is 83.8%.

In the case of `CCOc1ccc(Nc2nc(NCCN3CCOCC3)nc(OC)n2)cc1`, the “viability” value is 81.4%.

`CCOc1ccc(NC(=O)CCC(=O)n2nc(C)cc2C)cc1`: the “viability” value is 95.3%.

As for `CNc1nc(Sc2ccccc2)cc(C(F)(F)F)n1`, the “viability” value was 80.4%.

Turning to `Cc1ccc(/C(O)=C2\C(=O)C(=O)N(CC(C)O)C2c2cccc(F)c2)cc1` (stereo not drawn), the “viability” value is 96.5%.

Regarding `CCOC(=O)CCCc1c[nH]c2ccccc12`, the “viability” value was 91%.

As to `NC(=O)CCc1c[nH]c2ccccc12`, the “viability” value was 96.8%.

For `CC1COc2c(N3CCN(C)CC3)c(F)cc3c(=O)c(C(=O)O)cn1c23` (stereo not drawn), the “viability” value is 84.5%.

For `CCOC(=O)c1c(/N=C/c2ccc(O)cc2O)sc2c1CCC2`, the “viability” value is 82.9%.

Consider `Cn1ncc(N=Cc2ccccc2O)c1C(=O)Nc1ccccc1`, for which the “viability” value is 93%.

As for `CCCc1ccc(C(=O)CCC(=O)O)cc1`, the “viability” value is 88.6%.

Consider `CCOC(=O)c1ccccc1C(=O)N1CCOCCOCCOCC1`, for which the “viability” value was 93.6%.

Take `COc1ccccc1N1CCN(C(=O)CSc2nc3ccccc3o2)CC1`: the “viability” value is 80.6%.

Consider `COc1ccc(C2C(C#N)=C(N)OC3=C2C(=O)CCC3)cc1Cn1cc([N+](=O)[O-])cn1` (stereo not drawn), for which the “viability” value is 80.3%.

Take `Cc1ccc2nc(SCC(=O)c3c(C)[nH]c4ccccc34)[nH]c2c1`: the “viability” value was 98.8% [at 25 µM].

`CCOC(=O)c1[nH]c2ccccc2c1NC(=O)C(C)(C)C`: the “viability” value is 94.1%.

On to `CNC(=O)CSc1nnc(-c2cccnc2)n1CCc1ccccc1`, for which the “viability” value is 108%.

Consider `CCCCC1CCC(C(=O)Nc2ccccc2)CC1` (stereo not drawn), for which the “viability” value is 97.9%.

Consider `Cc1cccc(NC(=O)c2ccc(Cn3cc(C(F)(F)F)ccc3=O)cc2)c1`, for which the “viability” value is 83%.

With `Cn1cnnc1SCC(=O)Nc1cccc(C(=O)O)c1`, the “viability” value was 93.3%.

As to `S=C(c1ccc2c(c1)OCO2)N1CCCC1`, the “viability” value is 97.4%.

In the case of `c1ccc(-c2ncnc3nc4n(c23)CCC4)cc1`, the “viability” value was 107%.

With `Cc1c(Cl)cccc1NC(=O)CSc1ncnc2c1cnn2CCc1ccccc1`, the “viability” value was 95.6%.

Consider `COC(=O)C1C(O)C(C)C(O)C(C)(O)/C=C\C=C(/C)C(=O)Nc2c(C)c(OC(C)=O)c3c(c2O)C(=O)C(C)=C2OCOC(=C23)/C(C)=C/C(C)(O)C(O)C(C)C1O` (stereo not drawn), for which the “viability” value was 91.6%.

For `CCSc1nnc(NC(=O)Cc2cccc(OC)c2)s1`, the “viability” value was 96.9%.

Take `CNc1nnc(-c2cccc(N(C)C)c2)s1`: the “viability” value is 82.4%.

As for `O=C(COc1ncnc2sccc12)N1CCN(S(=O)(=O)c2ccc(Cl)cc2)CC1`, the “viability” value was 94.2%.

As for `C=CCOc1ccccc1CNCCCN1CCOCC1`, the “viability” value is 87.5%.

On to `COc1cccc(OCC(O)CN2CCN(c3ccccn3)CC2)c1` (stereo not drawn), for which the “viability” value was 98.9%.

With `COc1ccc(OC)c(NC(=S)NCCCN2CCOCC2)c1`, the “viability” value was 91.4%.

On to `Cc1ccc(NC(=S)NCCc2ccccc2)c(C)c1`, for which the “viability” value was 80.4%.

Turning to `c1ccc(Cn2nnc3c(NCc4ccc5c(c4)OCO5)nc(C4CC4)nc32)cc1`, the “viability” value was 115%.

As for `O=C(O)c1cc(NCc2ccc3c(c2)OCO3)ccc1N1CCOCC1`, the “viability” value was 99.6%.

Values taken from PubChem BioAssay AID2253 (Southern Research Specialized Biocontainment Screening …, 2010).
